L3MBTL1 inh = L3MBTL1 (human) inhibition. Q9Y468. AlphaScreen L3MBTL1–H3K9me1 peptide binding. Potency, µM (top dose mostly 57.1 µM), most hits filed as inhibitors. actives 0.66% (n = 230,000). AID 485360; also: nearly all actives have a fitted effect of over 60% in size
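AlphaScreen proximity signal between nickel-chelate acceptor and streptavidin donor beads (final 10 ug/mL) reports binding of 50 nM L3MBTL1 to 75 nM biotin-H3 K9me1 peptide; complex incubated with compounds 30 min at room temperature; cefsulodin titration as control.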
BAZ2B block = BAZ2B (human) inhibition. Q9UIF8. AlphaScreen BAZ2B-H3K14Ac peptide displacement. Potency, µM (series often up to 114 µM), most hits filed as inhibitors. actives 4.4% (n = 360,000). AID 504333; also: nearly all actives have a fitted effect of over 60% in size
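AlphaScreen displacement of biotin-H3(5-23)K14Ac peptide (50 nM final) from BAZ2B (50 nM final) in PBS pH 7.4, 0.01% Tween-20; complex preformed 30 min RT, then compounds (top 110 uM) 30 min RT, beads 20 min dark.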
G9a inh = blocks human histone lysine methyltransferase G9a | G9a H3K9 monomethylation, AlphaScreen, 2 h | AID 504332 | actives 8.8% (n = 350,000) | Q96KQ7 | Potency, µM (top dose mostly 102 µM), actives largely listed as inhibitors; also: nearly all actives have a fitted effect of over 75% in size
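Using a bead-based AlphaScreen, monomethylated H3K9 product from 2 h room-temperature reactions (G9a 20 nM, peptide 500 nM, SAM 20 uM) was detected with 0.5 ug/mL rabbit anti-H3K9me1 antibody.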
Sfp inh = blocks B. subtilis Sfp PPTase activity. Q9F4F7. Biochemical Sfp PPTase activity, qHTS. Potency, µM, hits mostly inhibitors. actives 3.5% (n = 310,000). AID 1490;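 also: the enzyme is Sfp with the accession as filed and its product quenches rhodamine fluorescence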
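Step 1, compound plus 15 nM Sfp-PPTase, 15 min, room temperature. Step 2, add rhodamine-CoA (5 uM) and BHQ-2-YbbR (12.5 uM). Step 3, read 525/598 nm fluorescence at 0 and 30 min.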
JMJD2A Tudor = JMJD2A Tudor domain (human) inhibition; AlphaScreen JMJD2A-Tudor / H3K4me3 peptide binding; Potency, µM (top dose mostly 114 µM), hits mostly inhibitors; actives 4.4% (n = 390,000); also: nearly all actives have a fitted effect of over 50% in size
HP1b binding inh = inhibitors of HP1-beta chromodomain binding to methylated histone tails. actives 0.56% (n = 390,000). Potency, µM (top dose mostly 114 µM), most hits filed as inhibitors. AlphaScreen HP1-beta / biotin-H3K9me3 peptide binding; also: nearly all actives have a fitted effect of over 70% in size
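Compound inhibition of the preformed complex between 50 nM HP1-beta and 50 nM biotinylated H3K9me3 peptide was read by AlphaScreen. Buffer was PBS pH 7.4 with 0.01% Tween-20. Incubations ran 30 min at room temperature, with 10 ug/mL donor/acceptor beads.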
Of the large screens only hits and unclear results are named; the others gave an inactive call. Hits are enriched below; roughly 12% of the tested compounds scored in any of these assays. Calls follow the shape of the dose curve; as a rule, active = well fitted curve in the direction sought with a large enough effect; inconclusive = small, poorly fitted or top-dose-only effect, or another doubt; inactive = no such curve, though single readings can be large; an effect the other way counts as inactive or inconclusive.

CCc1ccc2[nH]c(C(=O)N(C)c3ccc(F)cc3F)cc2c1	G9a inh 40µM, Sfp inh inconclusive (no result: L3MBTL1 inh)
COC(=O)[C@@H]1[C@@H](C#N)C2(c3ccccc3-c3ccccc32)N(c2ccc(Cl)cc2)N1C#N	BAZ2B block inconclusive, G9a inh inconclusive, Sfp inh inconclusive, JMJD2A Tudor 18µM, HP1b binding inh inconclusive
COc1ccc(-c2noc(CSc3nnc(C)n3-c3ccc(C)c(C)c3)n2)c(OC)c1	none (no result: L3MBTL1 inh, Sfp inh)
Oc1sc(C=Nc2ccc(F)cc2)c2ccccc12	G9a inh inconclusive, Sfp inh 14µM
Cc1cccc(N2CCN(C(=O)CCC(=O)N3CC(C)Oc4ccc(C)cc43)CC2C)c1 (centres undefined)	BAZ2B block inconclusive, G9a inh 45µM, JMJD2A Tudor inconclusive
CCOC(=O)C1(C)/C(=N/Nc2cccc(Cl)c2)C(=O)C(=O)N1c1ccccc1 (centres undefined)	BAZ2B block inconclusive, G9a inh inconclusive, JMJD2A Tudor 28µM, HP1b binding inh inconclusive
Cc1ccc(-c2nc(CS(=O)(=O)CC(=O)Nc3ccc(Br)cc3F)c(C)o2)cc1	BAZ2B block inconclusive (no result: L3MBTL1 inh, Sfp inh)
COc1ccc(-n2c(Cc3cc(=O)[nH]c(=O)[nH]3)nnc2SCC(=O)NC2CCCC2)cc1	G9a inh inconclusive
CCOc1ccc(C(=O)CCNC(Cc2cnc[nH]2)C(=O)O)cc1 (centres undefined)	BAZ2B block 17.8µM, G9a inh inconclusive, Sfp inh inconclusive, JMJD2A Tudor inconclusive
CCOC(=O)c1cc(-c2ccccc2)n(-c2cccc(C(=O)N(C)c3ccc(C)cc3)c2)c1C	BAZ2B block inconclusive, G9a inh 15.8µM, JMJD2A Tudor inconclusive (no result: L3MBTL1 inh, Sfp inh)
Cc1cc(NC(=S)Nc2cccnc2)ccc1Br	G9a inh 40µM (no result: L3MBTL1 inh)
Cc1oc(-c2ccc(C(=O)NCc3ccc(N(C)C)cc3)cc2)nc1COc1ccccc1	none (no result: L3MBTL1 inh, Sfp inh)
Cn1c(Cc2cccc3ccccc23)nnc1SCc1ccc([N+](=O)[O-])cc1	G9a inh 10µM, JMJD2A Tudor inconclusive
COc1ccc(N2CCN(S(=O)(=O)c3ccc(-c4ccno4)cc3OC)CC2)cc1	BAZ2B block 22µM, G9a inh 10µM, JMJD2A Tudor inconclusive (no result: L3MBTL1 inh, Sfp inh)
CC(=O)Oc1ccccc1N(C(C)=O)S(=O)(=O)c1ccc(C)cc1	none (no result: L3MBTL1 inh, BAZ2B block)
NS(=O)(=O)c1ccc(CNC(=O)c2ccccc2SCC(=O)N2CCCC2)cc1	G9a inh 35µM (no result: Sfp inh)
CCOc1cc(C)nc(NCCc2ccc(OC)c(OC)c2)n1	none (no result: L3MBTL1 inh)
Cc1ccc(-c2nc(C(=O)N3CCN(c4ccccc4)CC3)c3n2CCCCC3)cc1	none (no result: L3MBTL1 inh, Sfp inh)
COCCn1c(N)c(N(Cc2ccccc2)C(=O)CSCC(=O)Nc2ccc(C)cc2)c(=O)[nH]c1=O	G9a inh 32µM (no result: Sfp inh)
CCOCCCn1c(SCc2nc3sc(C(=O)O)c(C)c3c(=O)[nH]2)nnc1-c1ccc(Cl)cc1	G9a inh 20µM, JMJD2A Tudor inconclusive
COc1cccc(Cn2c(=O)n(CC3CCC(C(=O)NC(C)C)CC3)c(=O)c3sccc32)c1 (centres undefined)	none (no result: L3MBTL1 inh, Sfp inh)
COc1ccc(NC(=O)N2CCC3(CC2)CCN(C(=O)c2cc(C(F)(F)F)cc(C(F)(F)F)c2)CC3)cc1	none (no result: L3MBTL1 inh, BAZ2B block, JMJD2A Tudor, HP1b binding inh)
Cc1ccc(S(=O)(=O)n2nc(C)c(S(=O)(=O)N3CCCCCC3)c2C)cc1C	none (no result: L3MBTL1 inh, Sfp inh)
COc1ccc(Oc2ncc3nc(-c4ccc(Cl)cc4)c(=O)n(C[C@H]4CCCO4)c3n2)cc1	none (no result: L3MBTL1 inh, BAZ2B block, JMJD2A Tudor, HP1b binding inh)
O=C(CCSCc1ccc(Cl)cc1)NCc1ccco1	BAZ2B block inconclusive (no result: L3MBTL1 inh)
COc1ccc2[nH]c(-c3cccc(F)c3)cc(=O)c2c1	G9a inh inconclusive
COC(=O)Nc1ccc(S(=O)(=O)N2CCC(C)CC2)cc1	none (no result: L3MBTL1 inh)
CCOC(=O)Cc1c(C)[nH]n(-c2ccccc2)c1=O	L3MBTL1 inh inconclusive

Assay outcomes (PubChem BioAssay)
